# Only some compounds are listed: those with a hit (about 6.9% of all), similar ones and a draw of the others.
# BAZ2B block: blocks human BAZ2B | Q9UIF8 | AlphaScreen BAZ2B-H3K14Ac peptide displacement | Potency, µM (titrated, usually from 114 µM), usual class: inhibitors | 360,000 tested, 4.4% active | AID 504333; also: nearly all actives have a fitted effect of over 60% in size
#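 Compounds, titrated to a top concentration of 110 uM, were incubated 30 min at room temperature with preformed BAZ2B/acetyl-K14 H3 peptide complex (50 nM each). Proximity signal was measured by AlphaScreen after 20 min with beads.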
# L3MBTL1 block: L3MBTL1 (human) inhibition; AlphaScreen L3MBTL1–H3K9me1 peptide binding; 230,000 tested, 0.66% active; Potency, µM (series often up to 57.1 µM), actives largely listed as inhibitors; also: nearly all actives have a fitted effect of over 60% in size
#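 AlphaScreen assay: L3MBTL1 (50 nM final) was preincubated 30 min at room temperature with biotinylated H3(1-15)K9me1 peptide (75 nM final), then 30 min with library compounds; streptavidin donor and nickel chelate acceptor beads (10 ug/mL final) added, 30 min dark.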
# HP1b binding inh: inhibitors of HP1-beta chromodomain binding to methylated histone tails; Potency, µM (highest dose often 114 µM), usual class: inhibitors; 390,000 tested, 0.56% active; AID 540317; AlphaScreen HP1-beta / biotin-H3K9me3 peptide binding; P83916; also: nearly all actives have a fitted effect of over 70% in size
#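 Compound inhibition of the preformed complex between 50 nM HP1-beta and 50 nM biotinylated H3K9me3 peptide was read by AlphaScreen. Buffer was PBS pH 7.4 with 0.01% Tween-20. Incubations ran 30 min at room temperature, with 10 ug/mL donor/acceptor beads.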
# JMJD2A Tudor: JMJD2A Tudor domain (human) inhibition. 390,000 tested, 4.4% active. AlphaScreen JMJD2A-Tudor / H3K4me3 peptide binding. AID 504339. Potency, µM (doses to about 114 µM), hits mostly inhibitors. O75164; also: nearly all actives have a fitted effect of over 50% in size
# VDR inh: vitamin D3 receptor (human) inhibition. P11473. 400,000 tested, 0.93% active. Potency, µM, most hits filed as inhibitors. VDR-SRC2-3 peptide fluorescence polarization, 2 h
#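 VDR–SRC2-3 interaction, FP format. Cmpds 23 nl via pintool, brief spin, 2 h ambient incubation.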
# PLK1 PBD block: blocks phosphopeptide binding to human PLK1 polo-box domain | P53350 | AID 720504 | Potency, µM, usual class: inhibitors | Plk1 PBD binding of FITC phosphopeptide, fluorescence polarization | 360,000 tested, 2.8% active; also: series mostly up to about 57 µM; nearly all actives have a fitted effect of over 65% in size
# A number is an active result; – = inactive; ? = inconclusive; · = no result shown; [ ] = dose if it differs, or a comment. Calls follow the shape of the dose curve; as a rule, active = well fitted curve in the direction sought with a large enough effect; inconclusive = small, poorly fitted or top-dose-only effect, or another doubt; inactive = no such curve, though single readings can be large; an effect the other way counts as inactive or inconclusive.
SMILES,BAZ2B block,L3MBTL1 block,HP1b binding inh,JMJD2A Tudor,VDR inh,PLK1 PBD block
COc1cccc(NC(=O)C(=O)NCC(c2cccnc2)N2CCN(c3ccccc3)CC2)c1 (stereo not drawn),?,·,–,–,–,·
C[C@@](N)(C(=O)O)c1ccc(P(=O)(O)O)cc1,·,·,·,·,–,·
O=C(CN1CCN(c2ccccn2)CC1)N1c2ccccc2CCc2ccccc21,32µM,–,18µM,3.2µM,–,–
CCOC(=O)c1c(C)n(-c2ccccc2)c2ccc(OC(=O)c3cccc(OC)c3OC)cc12,?,·,–,–,–,·
CCC(C)n1c(-c2cccc(S(=O)(=O)N(CC)CC)c2)n[nH]c1=S (stereo not drawn),–,·,–,10µM,–,–
CCOC(=O)c1cc2c(=O)n3ccccc3nc2n(Cc2ccco2)c1=NC(=O)c1ccc(Br)cc1,?,·,–,–,89µM,·
O=C(CCn1cnc(-c2ccccc2)c1-c1ccccc1)N/N=C/c1ccc(O)cc1,?,–,?,25µM,–,?
O=C(Nc1ccc(S(=O)(=O)N2CCCCC2)cc1)c1ccccc1Cl,–,·,–,?,–,30µM
CCN(CC)c1ccc(/C=C2\C(=O)c3ccc(C(=O)O)cc3C2=O)cc1,14.1µM,?,39.8µM,44.7µM,–,–
Cc1ccc2[nH]c(CSc3nnc(NC(=O)c4ccc(Cl)cc4)s3)cc(=O)c2c1,–,·,–,–,–,·
CC(=O)N1CCc2c(sc3c2c(=O)n(-c2ccccc2Cl)c(=O)n3C)C1,–,·,–,–,–,·
CN1CCCN(Cc2cccc3ccccc23)CC1,56.2µM,–,?,25.1µM,–,–
CC(=O)N1CC(C)Sc2ccc(S(=O)(=O)NC3CCCCC3C)cc21 (stereo not drawn),–,·,–,?,–,30µM
CC1CC(C)(C)N(C(=O)CN2CCN(C)CC2)c2ccccc21 (stereo not drawn),25µM,–,?,20µM,–,–
COc1cc2sc(-c3ccccc3OC)c(-c3ccc(OCCN4CCCCC4)cc3)c2cc1OC,·,–,?,28.2µM,–,–
Cc1nn(-c2ccc(N3CCCC3)nn2)c(C)c1CCC(=O)NCc1ccc(F)cc1,79µM,·,–,–,–,·
CC(C)CCOc1ccc(C(=O)CCNC(C)C(=O)O)cc1 (stereo not drawn),–,–,·,·,·,·
Cn1nc(C(=O)N2CCN(c3ccc(F)cc3)CC2)c2c1-c1ccccc1SC2,–,·,–,?,–,·
CCC(C)(C)C1CCc2c(sc(NC(=O)c3ccccc3C(=O)O)c2C#N)C1 (stereo not drawn),–,–,–,–,–,27µM
O=C(Nc1c(-c2ccc3c(c2)OCO3)[nH][nH]c1=O)c1cccc(C(F)(F)F)c1,·,·,·,·,·,–
CCOc1ccc(N(C)c2ccc(/C=C3/SC(=S)NC3=O)cc2)cc1,50.1µM,–,?,3.55µM,–,–
CC1=NN(c2ccc(C)c(C)c2)C(=O)/C1=C/c1ccc2c(c1)n(C)c(=O)n2C,?,–,–,–,?,?
COc1ccc(/C=C2\C(=N)N3N=C(CC(=O)N4CCOCC4)SC3=NC2=O)cc1,?,·,–,–,–,–
COCCn1c(SCC(=O)Nc2ccc(F)c(Cl)c2)nc2c(oc3ccccc32)c1=O,–,·,–,–,–,·
CCOC(=O)c1[nH]cnc1C(=O)Nc1ccc(F)cc1,?,–,–,–,–,–
SMILES,BAZ2B block,L3MBTL1 block,HP1b binding inh,JMJD2A Tudor,VDR inh,PLK1 PBD block
Cc1nc(N2CCCC2)c2c(C(=O)N3CCN(c4cccc(Cl)c4)CC3)c(C)oc2n1,–,·,–,–,–,·
COc1cc(Cl)c(C)cc1NC(=O)CSc1cc(-c2ccccc2)nc(C)n1,–,·,–,–,–,·
CNC[C@@H]1Oc2cc(Br)ccc2S(=O)(=O)N([C@@H](C)CO)C[C@@H]1C,·,·,·,·,·,–
Cc1ccc(S(=O)(=O)N(C)CC(=O)OCC(=O)NC(=O)Nc2ccc3c(c2)OCCO3)cc1,–,–,?,?,?,26.7µM
Cc1ccc(-c2cc(C(=O)NCC(c3ccccc3)N(C)C)c3ccccc3n2)o1 (stereo not drawn),·,–,–,–,–,–
COC(=O)c1sc(NC(=S)NNC(=O)c2c(Br)c(C)nn2C)c(C(=O)OC)c1C,25.1µM,·,–,50.1µM,–,26.7µM
CCOc1ccc(NC(=O)CSc2oc(-c3ccc(C)cc3)nc2S(=O)(=O)c2ccc(C)cc2)cc1,?,·,–,–,–,·
Nc1nc2ccccc2n1CCOc1ccc(Br)cc1,?,·,–,–,–,–
C=CCc1ccccc1OCCCCN1CCCC1,50µM,·,?,10µM,–,–
CCCC(=O)Nc1ccccc1NC(=O)c1ccc(OCC)cc1,–,–,–,–,–,–
CCCC(C)c1nnc(NC(=O)C2CC(=O)N(CCc3ccc(F)cc3)C2)s1 (stereo not drawn),–,·,?,?,?,6µM
COc1cc(C(C)=NNC(=O)c2ccncc2)ccc1O,·,·,–,32µM,–,–
COc1ccc(-c2c(-c3ccsc3)oc3c2C(O)CCC3)cn1 (stereo not drawn),·,·,·,·,·,–
